According to PubChem BioAssay (NCATS):
Results filed as inconclusive are left out. Where a call stands in place of a potency, no number is given. Calls of active or inactive are those of the source. Calls follow the shape of the dose curve; as a rule, active = well fitted curve in the direction sought with a large enough effect; inconclusive = small, poorly fitted or top-dose-only effect, or another doubt; inactive = no such curve, though single readings can be large; an effect the other way counts as inactive or inconclusive.

Assays:
[1] = qHTS of pediatric cancer cell lines to identify multiple opportunities for drug repurposing: Primary screen for MG 63 (6-TG R) cells (AID 1347105); also: nearly all actives have a fitted effect of over 50% in size
Outline: (§1)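 Cells plated at 500-1,000/well in growth medium, compounds added after 5 h. MIPE tested at 11 points (from 0.78 nM), NPC at 8 points (from 0.59 nM). CellTiter-Glo luminescence after 48 h; concentration-response curves from primary screen.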

[2] = qHTS of pediatric cancer cell lines to identify multiple opportunities for drug repurposing: Primary screen for Rh30 cells (AID 1347107); also: nearly all actives have a fitted effect of over 75% in size; also: potency is read from the fitted curve at half-maximal effect
Outline: (§2)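 Viability after 48 h compound treatment at 37C, 500-1,000 cells/well, read as ATP luminescence with CellTiter-Glo. Primary screens used 11-point (MIPE, 0.78 nM-46 µM) or 8-point (NPC, 0.59 nM-46 µM) final concentrations; follow-up screens used 11-point dilutions.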

[3] = qHTS of pediatric cancer cell lines to identify multiple opportunities for drug repurposing: Primary screen for Rh41 cells (AID 1347108); also: nearly all actives have a fitted effect of over 70% in size; also: potency is read from the fitted curve at half-maximal effect
Outline: as §1

[4] = qHTS of pediatric cancer cell lines to identify multiple opportunities for drug repurposing: Confirmatory screen for NB1643 cells (AID 1347109); also: nearly all actives have a fitted effect of over 45% in size; also: potency is read from the fitted curve at half-maximal effect
Outline: as §2

[5] = qHTS of pediatric cancer cell lines to identify multiple opportunities for drug repurposing: Confirmatory screen for A673 cells (AID 1347110); also: nearly all actives have a fitted effect of over 65% in size; also: potency is read from the fitted curve at half-maximal effect
Outline: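 Forty-eight-hour viability assay. Follow-up compounds ran at 11-point dilutions; positive control bortezomib at 2.3 uM final, neutral control DMSO.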

[6] = qHTS of pediatric cancer cell lines to identify multiple opportunities for drug repurposing: Confirmatory screen for LAN-5 cells (AID 1347113); also: nearly all actives have a fitted effect of over 65% in size; also: potency is read from the fitted curve at half-maximal effect
Outline: as §2

[7] = qHTS of pediatric cancer cell lines to identify multiple opportunities for drug repurposing: Confirmatory screen for NB-EBc1 cells (AID 1347115); also: nearly all actives have a fitted effect of over 45% in size; also: potency is read from the fitted curve at half-maximal effect
Outline: as §2

[8] = qHTS of pediatric cancer cell lines to identify multiple opportunities for drug repurposing: Confirmatory screen for SJ-GBM2 cells (AID 1347116); also: nearly all actives have a fitted effect of over 60% in size; also: potency is read from the fitted curve at half-maximal effect
Outline: (§3)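 Viability measured as metabolically active cells via CellTiter-Glo luminescence following 48 hours of compound exposure, 11-point dilutions in confirmatory testing. 500-1,000 cells/well plated 5 hours before dosing; controls were DMSO and 2.3 µM bortezomib.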

[9] = qHTS of pediatric cancer cell lines to identify multiple opportunities for drug repurposing: Confirmatory screen for RD cells (AID 1347124);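 also: cells exposed to compound for 48 h before viability readout; nearly all actives have a fitted effect of over 65% in size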; also: potency is read from the fitted curve at half-maximal effect
Outline: as §2

[10] = qHTS of pediatric cancer cell lines to identify multiple opportunities for drug repurposing: Confirmatory screen for Rh18 cells (AID 1347125); also: nearly all actives have a fitted effect of over 55% in size; also: potency is read from the fitted curve at half-maximal effect
Outline: as §2

[11] = qHTS of pediatric cancer cell lines to identify multiple opportunities for drug repurposing: Confirmatory screen for Rh30 cells (AID 1347126); also: nearly all actives have a fitted effect of over 55% in size; also: potency is read from the fitted curve at half-maximal effect
Outline: as §2

[12] = qHTS of pediatric cancer cell lines to identify multiple opportunities for drug repurposing: Confirmatory screen for Saos-2 cells (AID 1347127); also: nearly all actives have a fitted effect of over 60% in size; also: potency is read from the fitted curve at half-maximal effect
Outline: as §2

[13] = qHTS of pediatric cancer cell lines to identify multiple opportunities for drug repurposing: Confirmatory screen for OHS-50 cells (AID 1347128);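 also: compound exposure lasted 48 h at 37 degrees C; nearly all actives have a fitted effect of over 55% in size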; also: potency is read from the fitted curve at half-maximal effect
Outline: as §2

[14] = qHTS of pediatric cancer cell lines to identify multiple opportunities for drug repurposing: Primary screen for control Hh wild type fibroblast cells (AID 1347106);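 also: series mostly up to about 46 µM; a drop in luminescence marks cytotoxicity and a rise apparent proliferation; nearly all actives have a fitted effect of over 55% in size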
Outline: as §2

Furin (Homo sapiens) = Furin (Homo sapiens) (UniProt P09958); assay: Furin counterscreen qHTS for Zika virus inhibitors (AID 1347149);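 also: purified recombinant full-length human furin enzyme at 5 nM; fluorescence gain from furin cutting a BOC-RVRR-AMC peptide substrate over 15 min; top concentration of the series differs between compounds; nearly all actives have a fitted effect of over 70% in size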
Outline: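 Fluorogenic cleavage of BOC-RVRR-AMC (2 microM final, Km ~15 µM) was monitored (ex 340, em 450 nm) at 37C after 15 min RT preincubation of 5 nM furin with compounds in HEPES pH 7.0 buffer with CaCl2 and Triton X-100. Percent inhibition was fitted to a 4-parameter Hill curve.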

[15] = biological target: N-terminal Xaa-Pro-Lys N-methyltransferase 1 (Homo sapiens) (UniProt Q9BV86); assay: qHTS Assay for Inhibitors of N-terminal methyltransferase 1 (NTMT1): LOPAC validation of the NTMT1 SAHH-coupled ThioGlo3 Assay (AID 1347143);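 also: SAH from peptide methylation measured as thiol fluorescence via SAHH coupling and ThioGlo3; nearly all actives have a fitted effect of over 70% in size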; also: potency is read from the fitted curve at half-maximal effect
Outline: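 Recombinant human NTMT1 (125nM) was pre-incubated 1 min at room temperature with compounds over a concentration range, then a mix of 100uM SAM, 10uM SAHH and 15uM ThioGlo3 (concentrations in added reagent) was added. ThioGlo3 fluorescence (ex 340/em 450nm) after 30 min was normalized to the initial reading.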

[16] = qHTS of pediatric cancer cell lines to identify multiple opportunities for drug repurposing: Confirmatory screen for SK-N-MC cells (AID 1347111);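 also: potency is read from the fitted curve at half-maximal effect; cells exposed to compound for 48 h before the readout; nearly all actives have a fitted effect of over 70% in size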
Outline: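 SK-N-MC cells at 500-1,000 cells/well in growth media were pre-incubated 5 h, then exposed to compounds at 11-point dilutions for 48 h at 37 degrees C, 5% CO2. Viability was read as CellTiter-Glo luminescence.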

[17] = qHTS of pediatric cancer cell lines to identify multiple opportunities for drug repurposing: Confirmatory screen for DAOY cells (AID 1347114); also: nearly all actives have a fitted effect of over 65% in size; also: potency is read from the fitted curve at half-maximal effect
Outline: as §3

[18] = qHTS of pediatric cancer cell lines to identify multiple opportunities for drug repurposing: Confirmatory screen for BT-37 cells (AID 1347117)
Outline: as §2

[19] = qHTS of pediatric cancer cell lines to identify multiple opportunities for drug repurposing: Confirmatory screen for TC32 cells (AID 1347118)
Outline: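 qHTS, TC32, 48 h drug treatment, CellTiter-Glo luminescence as a proxy for metabolically active cells; primary top concentration 46 µM (MIPE 11-pt, NPC 8-pt); confirmatory 11-pt.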

Sequence of Furin (Homo sapiens) (P09958 whole entry, looked up): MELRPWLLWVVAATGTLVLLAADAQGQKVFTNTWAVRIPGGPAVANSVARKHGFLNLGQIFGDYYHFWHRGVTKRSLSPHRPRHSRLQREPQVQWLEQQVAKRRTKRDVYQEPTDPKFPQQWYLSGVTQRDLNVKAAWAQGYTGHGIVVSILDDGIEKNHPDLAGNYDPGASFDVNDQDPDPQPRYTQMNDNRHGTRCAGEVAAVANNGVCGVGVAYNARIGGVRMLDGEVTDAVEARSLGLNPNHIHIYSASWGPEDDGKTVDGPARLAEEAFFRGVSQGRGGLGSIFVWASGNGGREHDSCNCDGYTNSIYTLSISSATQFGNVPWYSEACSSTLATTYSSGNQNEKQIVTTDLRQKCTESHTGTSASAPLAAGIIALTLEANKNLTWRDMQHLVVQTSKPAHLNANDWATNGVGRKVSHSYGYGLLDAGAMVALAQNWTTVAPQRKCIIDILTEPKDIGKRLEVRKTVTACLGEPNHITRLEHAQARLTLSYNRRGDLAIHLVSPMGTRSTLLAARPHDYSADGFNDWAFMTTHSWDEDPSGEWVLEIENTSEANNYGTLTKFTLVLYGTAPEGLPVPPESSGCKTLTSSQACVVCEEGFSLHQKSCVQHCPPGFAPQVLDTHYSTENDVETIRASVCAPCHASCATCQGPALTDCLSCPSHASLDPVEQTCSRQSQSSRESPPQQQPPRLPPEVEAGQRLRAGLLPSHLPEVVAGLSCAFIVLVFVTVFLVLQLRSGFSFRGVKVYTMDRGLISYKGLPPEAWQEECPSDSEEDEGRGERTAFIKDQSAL
Sequence of N-terminal Xaa-Pro-Lys N-methyltransferase 1 (Homo sapiens) (Q9BV86 whole entry, looked up): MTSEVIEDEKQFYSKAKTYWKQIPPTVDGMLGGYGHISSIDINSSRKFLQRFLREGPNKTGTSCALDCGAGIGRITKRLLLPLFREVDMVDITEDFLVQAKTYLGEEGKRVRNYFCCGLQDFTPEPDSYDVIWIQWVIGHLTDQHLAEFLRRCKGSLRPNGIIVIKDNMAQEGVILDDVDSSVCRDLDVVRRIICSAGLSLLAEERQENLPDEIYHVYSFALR

With `CC(=O)OCC(=O)[C@@]1(OC(C)=O)[C@@H](C)C[C@H]2[C@@H]3C[C@H](F)C4=CC(=O)C=C[C@]4(C)[C@@]3(F)[C@@H](O)C[C@@]21C` the Potency [1] was “inactive”, the Potency [2] was “inactive” and the Potency [3] was “inactive”. The Potency [4] was “inactive”, the Potency [5] was “inactive” and the Potency [6] was “inactive”. The Potency [7] was “inactive”, the Potency [8] was “inactive” and the Potency [9] was “inactive”. The Potency [10] was “inactive”, the Potency [11] was “inactive” and the Potency [12] was “inactive”. The Potency [13] was “inactive”.
For `CC(=O)N/N=C/c1ccc([N+](=O)[O-])o1`, the Potency [14] was “inactive” and the Potency [2] was “inactive”.
In the case of `CC(=O)Nc1c(I)cc(I)c(C(=O)O)c1I`, the Potency [14] is reported as “inactive”, the Potency [2] is reported as “inactive” and the Potency [3] is reported as “inactive”.
For `Nc1ccn([C@@H]2O[C@H](CO)[C@@H](O)C2(F)F)c(=O)n1`, the Potency [14] was “inactive”, the Potency [2] was “inactive” and the Potency (Furin (Homo sapiens)) was “inactive”.
In the case of `CCCCCCCCCCCCCCCC[N+](C)(C)CCN(Cc1ccc(OC)cc1)c1ncccn1`, the Potency [2] is reported as 16.8 µM (active) and the Potency [3] is reported as 16.8 µM (active).
In the case of `CCCSS/C(CCO)=C(\C)N(C=O)Cc1cnc(C)nc1N`, the Potency [2] is reported as “inactive”.
In the case of `O=C1CCC(c2ccc(-n3ccnc3)cc2)=NN1`, the Potency [15] is reported as “inactive”.
With `CC(C)COC(=O)OCN1C(=O)CN(CCN2CC(=O)N(COC(=O)OCC(C)C)C(=O)C2)CC1=O` the Potency [15] was “inactive”.
In the case of `C#C[C@]1(O)CC[C@H]2[C@@H]3CCC4=CC(=O)CC[C@@H]4[C@H]3CC[C@@]21C`, the Potency [14] is reported as “inactive”, the Potency [2] is reported as “inactive” and the Potency [3] is reported as “inactive”.
With `C[N+]1(CCCCC[N+]2(C)CCCC2)CCCC1` the Potency [15] was “inactive”.
For `Oc1c(Cl)cc(Cl)cc1Sc1cc(Cl)cc(Cl)c1O`, the Potency [14] was “inactive”, the Potency [2] was “inactive” and the Potency [3] was “inactive”. The Potency (Furin (Homo sapiens)) was “inactive”.
For `CC(=O)O[C@H]1C[C@@H]2CC[C@@H]3[C@H](CC[C@@]4(C)[C@H]3C[C@H]([N+]3(C)CCCCC3)[C@@H]4OC(C)=O)[C@@]2(C)C[C@@H]1[N+]1(C)CCCCC1`, the Potency [15] was “inactive”.
With `COc1c(C)c2c(c(O)c1C/C=C(\C)CCC(=O)O)C(=O)OC2` the Potency [2] was “inactive”, the Potency [5] was 2.61 µM (active) and the Potency [10] was 1.31 µM (active). The Potency [11] was 1.31 µM (active) and the Potency (Furin (Homo sapiens)) was “inactive”.
For `CN1C2CCC1CC(OC(=O)c1c[nH]c3ccccc13)C2` (centres undefined), the Potency [15] was “inactive”.
In the case of `C[n+]1c2cc(N)ccc2cc2ccc(N)cc21` (tested in a mixture with another compound), the Potency [3] is reported as 16.8 µM (active), the Potency [4] is reported as 3.29 µM (active) and the Potency [5] is reported as 5.22 µM (active). The Potency [16] was 6.57 µM (active), the Potency [6] was 3.29 µM (active) and the Potency [17] was 6.57 µM (active). For the same molecule, the Potency [8] was 13.1 µM (active), the Potency [18] was 0.827 µM (active) and the Potency [19] was 5.85 µM (active). The Potency [9] was 0.657 µM (active), the Potency [10] was 5.85 µM (active) and the Potency [11] was 6.57 µM (active). For the same molecule, the Potency [13] was 9.27 µM (active).
With `CCCCCCC[N+](CC)(CC)CCCCc1ccc(Cl)cc1` the Potency [14] was “inactive”, the Potency [3] was 15 µM (active) and the Potency [4] was 14.7 µM (active). The Potency [5] was 3.69 µM (active), the Potency [16] was 9.27 µM (active) and the Potency [6] was 8.27 µM (active). The Potency [17] was “inactive”, the Potency [18] was 5.22 µM (active) and the Potency [9] was “inactive”. For the same molecule, the Potency [10] was 13.1 µM (active), the Potency [11] was 10.4 µM (active) and the Potency [12] was 11.7 µM (active). The Potency [13] was 23.3 µM (active).
For `Nc1cc(Cl)c(NC2=NCCN2)c(Cl)c1`, the Potency [15] was “inactive”.
For `COc1cc(NS(C)(=O)=O)ccc1Nc1c2ccccc2nc2ccccc12`, the Potency [15] was 50.1 µM (active).
With `O=C(Nc1ccc(Oc2ccc(Cl)cc2)c(Cl)c1)c1cc(I)cc(I)c1O` the Potency [14] was “inactive”, the Potency [2] was “inactive” and the Potency [3] was “inactive”. The Potency (Furin (Homo sapiens)) was “inactive”.
In the case of `CC(CCc1ccccc1)NCC(O)c1ccc(O)c(C(N)=O)c1` (centres undefined), the Potency [15] is reported as 56.2 µM (active).
With `Cc1c(C)n(Cc2ccccc2)c2ccc(C(=O)OCCN(C)C)cc12` the Potency [2] was “inactive” and the Potency [3] was “inactive”.
In the case of `COc1cc(C=C2CCC/C(=C\c3ccc(O)c(OC)c3)C2=O)ccc1O`, the Potency [14] is reported as “inactive”, the Potency [4] is reported as 18.5 µM (active) and the Potency [5] is reported as 0.185 µM (active). The Potency [16] was 0.465 µM (active), the Potency [6] was 5.85 µM (active) and the Potency [17] was 14.7 µM (active). The Potency [7] was 23.3 µM (active), the Potency [8] was 18.5 µM (active) and the Potency [18] was 5.85 µM (active). The Potency [19] was 0.414 µM (active), the Potency [9] was 9.27 µM (active) and the Potency [11] was 20.8 µM (active). The Potency [12] was 11.7 µM (active) and the Potency [13] was 16.5 µM (active).
With `CC1(C)CCC(NC(=O)[C@@H](N)CCC(=O)O)CC1` the Potency [15] was “inactive”.
For `C/C=C(/C(=C/C)c1ccc(O)cc1)c1ccc(O)cc1`, the Potency [14] was “inactive”, the Potency [2] was “inactive” and the Potency [3] was “inactive”.
In the case of `O=C(O)c1cc2cc(Cc3cccnc3)ccc2o1`, the Potency [15] is reported as “inactive”.
In the case of `C[C@@H]1C(=O)NC2=Nc3cccc(Cl)c3CN21`, the Potency [15] is reported as “inactive”.
For `N[C@H](CO)C(=O)O`, the Potency [15] was “inactive”.
For `CC(C)C[C@H]1C(=O)N2CCC[C@H]2[C@]2(O)O[C@](NC(=O)[C@@H]3C=C4c5cccc6[nH]c(Br)c(c56)C[C@H]4N(C)C3)(C(C)C)C(=O)N12`, the Potency [15] was 56.2 µM (active).
For `CC[C@H](C)C(=O)O[C@H]1CCC=C2C=C[C@H](C)[C@H](CC[C@@H]3C[C@@H](O)CC(=O)O3)[C@H]21`, the Potency [15] was “inactive”.
In the case of `CCCC1O[C@@H]2C[C@H]3[C@@H]4CCC5=CC(=O)C=C[C@]5(C)[C@H]4[C@@H](O)C[C@]3(C)[C@]2(C(=O)CO)O1` (some centres undefined), the Potency [15] is reported as “inactive”.
In the case of `N[C@@H](Cc1cnc[nH]1)C(=O)O`, the Potency [15] is reported as “inactive”.
For `COc1cc(-c2ccc(=O)[nH]n2)ccc1OC(F)F`, the Potency [2] was “inactive”.
In the case of `CCCCCCCCCCOCC(O)CN` (centres undefined), the Potency [2] is reported as “inactive”.
With `COc1cc2c(cc1OC)C(C(C(=O)N(CCc1ccc(OC)c(OC)c1OC)CCc1ccc(OC)c(OC)c1OC)c1ccccc1)=NCC2` (centres undefined) the Potency [2] was “inactive”.
With `CNCCC(Oc1ccccc1C)c1ccccc1` (centres undefined) the Potency [15] was “inactive”.
In the case of `CNCCC=C1c2ccccc2CCc2ccccc21`, the Potency [15] is reported as “inactive”.
With `CCCCOc1ccc(C(=O)CCN2CCCCC2)cc1` the Potency [2] was “inactive”.
For `CCCn1c(=O)[nH]c(=O)c2[nH]cnc21`, the Potency [15] was “inactive”.
In the case of `C1CCc2nnnn2CC1`, the Potency [15] is reported as “inactive”.
